The text below walks through data of PubChem BioAssay.

Active and inactive are the calls of the source.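 How the source made its calls, unless noted: active means fluorescence slope after compound addition differing from the mean of all screened samples at 99.7% confidence, in either direction; inactive means the rest.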

A short description of test [1]: inhibitors of TNFa-induced NFkB p65 translocation, primary screen, imaging, HUVEC, MLSMR starter and 10KST1 sets (AID 438;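 active means inhibition above 20% together with a positive visual image hit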;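 further: compound added about 3h40 before a 20 min TNFalpha stimulation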;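 on inhibition: signal is the nuclear over cytoplasmic p65 intensity ratio per well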). The settings on record: HUVEC TNFa-induced p65 nuclear translocation; cell count: measured here: nuclei count (cytotoxicity indicator), at 2.08 µM; inhibition: at 2 µM, stronger effect = higher value, 0% TNFa-plus-vehicle, 100% no-TNFa wells.
Test [2] can be described thus: inhibitors of mutant huntingtin aggregation, primary screen, imaging, exon1htt(103Q)mCFP cells, high-content imaging (AID 483;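 active means visual image review flags a hit and inhibition of aggregation exceeds 20%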;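 further: compound exposure lasted 3 days before fixation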;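 on nuclei count: percent of the per-plate median nuclei count of sample wells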). The settings on record: exon1htt(103Q)mCFP cell line, aggregate imaging, at 2 µM; inhibition of aggregation: stronger effect = higher value; nuclei count: measured here: cell count, toxicity.
A short description of test [3]: inhibitors of E-selectin induction by TNFa, primary screen, imaging, HUVEC, immunofluorescence, MLSMR starter and 10KST1 sets (AID 487;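 active means visually confirmed hit in the image check and inhibition above 20%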;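 on inhibition: signal is fraction of cell area covered by stained E-selectin grains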;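 on nuclei count: 100% = median nuclei count of all wells on the same plate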). The settings on record: HUVEC TNFalpha-induced E-selectin immunofluorescence imaging, at 2 µM; inhibition: stronger effect = higher value; nuclei count: measured here: cell number, toxicity.
Test [4] deals with Voltage-gated potassium channel subunit beta-2 (Rattus norvegicus) (UniProt P62483). The experiment in a line: KvBeta enzyme negative modulators, primary screen, biochemical, NADPH fluorescence (AID 622;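 active means fluorescence slope higher than the sample average by over 3 SD, cut at about -0.22 in these data, passing the limit was not always enough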;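 further: slope of raw intensity against log time taken from 70 to 1610 s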). The settings on record: recombinant KvBeta, 4-cyanobenzaldehyde reduction, at 10 µM, stronger effect = higher value.
Test [5] has the same target. Briefly: KvBeta positive modulators, primary screen, biochemical, NADPH fluorescence (AID 623;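 active means NADPH fluorescence slope more negative than the mean of all samples by about 3 SD, 99.7% confidence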;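 further: fluorescence intensity change per second fitted from 20 to 320 s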). The settings on record: Recombinant KvBeta, NADPH fluorescence decrease slope, 10 min; at 10 µM; stronger effect = lower value.
Test [6] addresses Alpha-2C adrenergic receptor (Homo sapiens) (UniProt P18825). The experiment in a line: modulators of alpha2C/GIRK thallium flux, primary screen, cell-based, HEK293 alpha2C/GIRK1/2 (AID 624).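 Further: slope of fluorescence ratio to pre-addition baseline per second over 15 to 24 s.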 The settings on record: thallium flux BTC fluorescence, at 10 µM, actives lie on both sides.
A short description of test [7]: inhibitors of Sendai virus-induced IRF3 signaling, primary screen, TLR/RLR signaling modifier project, cell-based, Sendai virus stimulus, luciferase, 10K MLSCN set (AID 602276;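 active means inhibition at or above 50% at 10 µM; inactive means inhibition below 50%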;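 further: firefly luciferase from ISG56 promoter only with Renilla not read in this screen; 0% = Sendai virus plus DMSO and 100% = medium plus DMSO without virus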). The settings on record: HEK293 RL24 IRF3 luciferase reporter, at 10 µM, stronger effect = higher value.
The nature of test [8]: inhibitors of poly I:C-induced TLR3 signaling, primary screen, cell-based, poly I:C stimulus, luciferase, 10K MLSCN set (AID 602277;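 active means inhibition of the reporter signal at or above 50%; inactive means inhibition below 50%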). The settings on record: HEK293-TLR3 RL24 IRF3 luciferase reporter, at 10 µM, stronger effect = higher value.

Sequence of Alpha-2C adrenergic receptor (Homo sapiens) (P18825 whole entry, looked up): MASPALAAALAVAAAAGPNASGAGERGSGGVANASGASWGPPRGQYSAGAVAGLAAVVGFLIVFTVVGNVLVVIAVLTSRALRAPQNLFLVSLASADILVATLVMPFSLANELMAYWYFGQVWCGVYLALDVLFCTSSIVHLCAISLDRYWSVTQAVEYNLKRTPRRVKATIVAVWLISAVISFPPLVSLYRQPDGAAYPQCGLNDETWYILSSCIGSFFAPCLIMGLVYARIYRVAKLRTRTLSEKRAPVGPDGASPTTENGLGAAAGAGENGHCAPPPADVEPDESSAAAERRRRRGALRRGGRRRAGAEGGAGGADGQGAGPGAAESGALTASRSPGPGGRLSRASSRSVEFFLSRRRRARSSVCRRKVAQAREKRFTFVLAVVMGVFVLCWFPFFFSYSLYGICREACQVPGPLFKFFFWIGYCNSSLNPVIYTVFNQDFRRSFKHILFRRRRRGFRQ
Sequence of Voltage-gated potassium channel subunit beta-2 (Rattus norvegicus) (P62483 whole entry, looked up): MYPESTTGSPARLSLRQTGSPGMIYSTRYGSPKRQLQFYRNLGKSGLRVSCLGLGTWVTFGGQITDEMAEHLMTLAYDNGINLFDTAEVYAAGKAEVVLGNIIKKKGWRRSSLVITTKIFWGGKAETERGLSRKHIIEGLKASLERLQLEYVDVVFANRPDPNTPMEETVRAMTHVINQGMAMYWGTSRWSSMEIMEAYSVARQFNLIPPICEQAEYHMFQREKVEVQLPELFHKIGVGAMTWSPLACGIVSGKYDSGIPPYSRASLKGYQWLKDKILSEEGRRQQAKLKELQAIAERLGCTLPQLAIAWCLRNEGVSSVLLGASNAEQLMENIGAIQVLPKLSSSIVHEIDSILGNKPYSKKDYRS

As to `CCOC(=O)C1=C(C)NC(C)=C(C(=O)OCC)C1c1cc(N)ccc1OC(F)F`, the cell count in test [1] was 181. For the same compound, the inhibition in test [1] is -11% (inactive); in test [3], -12.2% (inactive); in test [7], 8.52% (inactive); in test [8], 28.4% (inactive). The inhibition of aggregation in test [2] was 22.6% (inactive). Further, the nuclei count in test [2] was 83.8%; in test [3] it was 96.5%. Besides, the fluorescence slope in test [4] was -0.445 (inactive). For the same compound, in test [5], the NADPH fluorescence slope was 4.3e-05 (inactive). Further, the slope in test [6] was 0.00592 (inactive).

In the case of `O=c1c(-c2ccccc2)coc2c(CN3CCOCC3)c(O)ccc12`, the cell count in test [1] turned out to be 335. The inhibition in test [1] is -2.5% (inactive); in test [3], -116% (inactive); in test [7], -3.14% (inactive); in test [8], 10.1% (inactive). Besides, the inhibition of aggregation in test [2] was -6.5% (inactive). Besides, the nuclei count in test [2] amounted to 108%; in test [3], 129%. Moreover, the fluorescence slope in test [4] is -0.0601 (active). Also, in test [5], the NADPH fluorescence slope was 4.4e-06 (inactive). For the same compound, the slope in test [6] was 0.00553 (inactive).

`COC(=O)c1cnc2c(C(F)(F)F)cccc2c1OC`: the cell count in test [1] came to 595. Further, the inhibition in test [1] was -8.5% (inactive); in test [3], -64.2% (inactive); in test [7], 9.38% (inactive); in test [8], 10.1% (inactive). In addition, the inhibition of aggregation in test [2] is -5% (inactive). In addition, the nuclei count was determined as 61.8% in test [2] and 84.8% in test [3]. Also, in test [4], the fluorescence slope was -0.605 (inactive). In addition, in test [5], the NADPH fluorescence slope was 6.9e-06 (inactive). Further, in test [6], the slope was 0.0043 (inactive).

As for `Cc1cc(NS(=O)(=O)c2ccc(Nc3nc(-c4sc(N)nc4C)cs3)cc2)no1`, the cell count in test [1] was determined as 333. The inhibition in test [1] is 5.5% (inactive); in test [3], -11.3% (inactive); in test [7], 6.21% (inactive); in test [8], 25.1% (inactive). The inhibition of aggregation in test [2] was -10.4% (inactive). Further, the nuclei count in test [2] was 117%; in test [3] it was 103%. Also, the fluorescence slope in test [4] is -0.412 (inactive). Also, the NADPH fluorescence slope in test [5] was -7.5e-05 (inactive). Further, the slope in test [6] was 0.00495 (inactive).

In the case of `O=C1CC(N2CCOCC2)C(=O)N1c1ccccc1Cl` (centres undefined), the cell count in test [1] was determined as 386. Further, the inhibition is -0.6% (inactive) in test [1], -25.3% (inactive) in test [3], 9.93% (inactive) in test [7] and 18% (inactive) in test [8]. The inhibition of aggregation in test [2] is 13.9% (inactive). The figures for the nuclei count in test [2] and in test [3] were 96.9% and 128%, respectively. Moreover, the fluorescence slope in test [4] is -0.338 (inactive). For the same compound, the NADPH fluorescence slope in test [5] is 1.7e-05 (inactive). In test [6], the slope is 0.00688 (inactive).

For the compound `CCOc1ccc(-c2cc(CCCC(=O)N3CCN(c4ccc(OC)cc4)CC3)no2)cc1`, the cell count in test [1] came to 513. Also, the inhibition in test [1] is 0.7% (inactive); in test [3], -0.1% (inactive); in test [7], 11% (inactive); in test [8] it was 24.1% (inactive). Further, the inhibition of aggregation in test [2] is 23.7% (inactive). Besides, the nuclei count in test [2] is 61%; in test [3] it was 86%. Moreover, in test [4], the fluorescence slope is -0.614 (inactive). In addition, the NADPH fluorescence slope in test [5] was 2.2e-05 (inactive). For the same compound, in test [6], the slope is 0.00539 (inactive).

Turning to `O=C(O)c1cc2nc(-c3ccc(F)cc3)cc(C(F)(F)F)n2n1`, in test [1], the cell count amounted to 435. Besides, the inhibition in test [1] is 4.9% (inactive); in test [3], 26.5% (inactive); in test [7] it was 0.989% (inactive); in test [8] it was 19.6% (inactive). Besides, the inhibition of aggregation in test [2] is -0.7% (inactive). The values for the nuclei count in test [2] and in test [3] were 97.9% and 110%, respectively. For the same compound, in test [4], the fluorescence slope was -0.385 (inactive). In addition, in test [5], the NADPH fluorescence slope was -4.1e-05 (inactive). The slope in test [6] was 0.00272 (inactive).

`Cc1ccc(C)c(N2CCN(S(=O)(=O)c3ccc4c(c3)OCCO4)CC2)c1`: in test [1], the cell count was 521. Moreover, the inhibition in test [1] is -2.6% (inactive); in test [3], -136% (inactive); in test [7], 10.2% (inactive); in test [8] it was 16.3% (inactive). Also, in test [2], the inhibition of aggregation is -13.4% (inactive). The nuclei count in test [2] is 134%; in test [3], 209%. The fluorescence slope in test [4] was -0.64 (inactive). Further, the NADPH fluorescence slope in test [5] was 3.2e-05 (inactive). Also, the slope in test [6] is 0.00722 (inactive).

As for `O=C(O)c1ccc(COc2c(F)c(F)cc(F)c2F)cc1`, the cell count in test [1] turned out to be 611. Moreover, the inhibition in test [1] is -0.8% (inactive); in test [3], -50.1% (inactive); in test [7] it was 8.32% (inactive); in test [8], 8.92% (inactive). For the same compound, the inhibition of aggregation in test [2] is 27.2% (inactive). Besides, the nuclei count in test [2] came out at 102%; in test [3] it was 107%. Moreover, in test [4], the fluorescence slope was -0.453 (inactive). In test [5], the NADPH fluorescence slope was -1.9e-05 (inactive). The slope in test [6] was 0.00642 (inactive).

Consider `CC(C)OC(=O)CN1C(=O)C(C)(C)Oc2ccc(C(=O)NC3CC3)cc21`, for which the cell count in test [1] stood at 537. The inhibition in test [1] is -6.7% (inactive); in test [3] it was -11.5% (inactive); in test [7], 14.5% (inactive); in test [8] it was 17.5% (inactive). For the same compound, in test [2], the inhibition of aggregation is 18% (inactive). Further, the values for the nuclei count in test [2] and in test [3] were 104% and 102%, respectively. In test [4], the fluorescence slope is -0.496 (inactive). In addition, the NADPH fluorescence slope in test [5] was -7.2e-05 (inactive). Besides, the slope in test [6] was 0.00477 (inactive).

`Cc1nc(NC(=O)c2csc3ccccc23)sc1C`: the cell count in test [1] worked out at 386. Further, the inhibition was -2.7% (inactive) in test [1], -38.1% (inactive) in test [3], -31.4% (inactive) in test [7] and -86.4% (inactive) in test [8]. Moreover, the inhibition of aggregation in test [2] is -3.7% (inactive). The nuclei count in test [2] turned out to be 103%; in test [3], 117%. Besides, in test [4], the fluorescence slope is -0.504 (inactive). In test [5], the NADPH fluorescence slope was -5.5e-05 (inactive). Also, the slope in test [6] was 0.00508 (inactive).

As for `COc1ccc(C(=O)N2CCN(C3CCC(c4ccccc4)CC3)CC2)cc1OC` (centres undefined), the cell count in test [1] came out at 420. For the same compound, the inhibition in test [1] was -1.3% (inactive); in test [3], 43.2% (inactive); in test [7], 7.44% (inactive); in test [8], 17.6% (inactive). Moreover, the inhibition of aggregation in test [2] was 20.2% (inactive). Further, the nuclei count is 88.1% in test [2] and 83.9% in test [3]. In addition, in test [4], the fluorescence slope is -0.436 (inactive). Besides, in test [5], the NADPH fluorescence slope is -5.4e-05 (inactive). For the same compound, the slope in test [6] was 0.00292 (inactive).

Turning to `Cc1ccc(NC(=O)C2CCCN(S(=O)(=O)c3cnc[nH]3)C2)cc1C` (centres undefined), the cell count in test [1] was 626. In addition, the inhibition is 1.6% (inactive) in test [1], -102% (inactive) in test [3], 20.9% (inactive) in test [7] and 6.37% (inactive) in test [8]. In addition, the inhibition of aggregation in test [2] is 11.8% (inactive). For the same compound, the nuclei count in test [2] amounted to 106%; in test [3], 134%. The fluorescence slope in test [4] is -0.527 (inactive). The NADPH fluorescence slope in test [5] is -2.9e-05 (inactive). The slope in test [6] is 0.00769 (inactive).

As for `COc1cccc2cc(C(=O)OC3CCN(C)CC3)c(=O)oc12`, in test [1], the cell count was determined as 532. Also, the inhibition was -6.1% (inactive) in test [1], -56% (inactive) in test [3], 6.92% (inactive) in test [7] and 31.8% (inactive) in test [8]. Also, the inhibition of aggregation in test [2] is 38.8% (inactive). Moreover, the values for the nuclei count in test [2] and in test [3] were 77.9% and 110%, respectively. The fluorescence slope in test [4] was -0.605 (inactive). In test [5], the NADPH fluorescence slope was -2.6e-06 (inactive). In test [6], the slope is 0.00643 (inactive).
